The panel holds about 83,000 compounds, 20% with a hit somewhere; the sample as a whole holds those more often.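 48-hour exposure, single concentration, 96-well plates; percent growth endpoint where 0 means no net growth. Active: below 10.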 Unmarked numbers belong to inactive results.

For one assay, the system named is CAKI-1 renal. Description: NCI-60 one-dose screen, 48 h (100 = growth as untreated, 0 = no growth, -100 = all killed). The conditions noted are these: 10 µM unless noted.
As to `Nc1nc(Cl)cc(Cl)n1`, the growth was 102%.

`CCCCCCCCCCCCCCCCOc1ccccc1NC(=O)CC(C)=O`: the growth was 92.5%.

As to `Cc1cc(Cc2ccccc2)c(O)c(Cc2ccccc2)c1`, the growth was 80.5%.

Turning to `Nc1cc(N)ncn1`, the growth is 102%.

Turning to `CC(C)(C)NCCC(O)c1cc(C(F)(F)F)nc2c(C(F)(F)F)cccc12` (centres undefined), the growth is 75.4%.

Consider `C=C(OC(C)=O)c1ccccc1`, for which the growth was 100%.

As to `O=Cc1c(O)c2ccccc2[nH]c1=O`, the growth is 98.1%.

Regarding `CN=S(=O)(OCCCCCOS(=O)(=NC)c1ccc(C)cc1)c1ccc(C)cc1` (centres undefined), the growth was 74.6%.

`CCOC(=O)c1c(C)[nH]c(C)c1C=O`: the growth was 99.8%.

On to `O=C(NCc1ccccc1)/C(=C/c1ccccc1)NC(=O)c1ccccc1`, for which the growth is 103%.

Regarding `O=c1cc(Cl)nc2ccccn12`, the growth is 96.1%.

For `Oc1cc(O)c2c(c1)O[C@H](c1ccc(O)c(O)c1)[C@@H](O)C2`, the growth was 99.4%.

For the compound `CCOP(=O)(NC(c1ccccc1)c1ccccc1)OCC`, the growth is 93%.

For `Cc1ccc2nc(N)nnc2c1`, the growth was 83.7%.

As for `Cc1ccc(S(N)(=O)=O)cc1Cl`, the growth was 101%.

As to `Nc1cc2ccccc2c(O)c1O`, the growth is 84.5%.

Consider `CC(C)N1CC(=O)N2CSCC2C1=O` (centres undefined), for which the growth is 100%.

As to `CCOC(=N)CC(=O)Nc1cccc(C)c1Cl`, the growth is 93.7%.

Consider `Cc1cc2c(C(C)C)c(O)c(O)c(C=Nc3ccccc3[N+](=O)[O-])c2c(O)c1-c1c(C)cc2c(C(C)C)c(O)c(O)c(C=Nc3ccccc3[N+](=O)[O-])c2c1O`, for which the growth was 88%.

Turning to `Cc1cc(C(=O)NN)c(C#N)c(=O)[nH]1`, the growth was 96.8%.

With `COC1OC(CO)C(OC)C(O)C1O` (centres undefined), the growth is 105%.

Consider `CCOC(=O)/C(O)=C(\C=N\C(=S)Nc1ccc(Cl)c(Cl)c1)C(=O)OCC`, for which the growth is 89.2%.

In the case of `O=C(c1ccccc1)c1ccc(-c2ccc(O)cc2)cc1`, the growth was 103%.

Take `CC(=O)C1C(=O)C(=O)N(c2cccc([N+](=O)[O-])c2)C1=O` (centres undefined): the growth is 102%.

Take `CCOC(OCC)C(=O)c1ccccc1`: the growth was 107%.

`Cc1ccc(O)c(N)c1`: the growth was 215%.

For the compound `COC(=O)c1ccccc1C(=O)c1c(C)cc(C)cc1C`, the growth was 96.4%.

Regarding `COc1cc(-c2ccc(NC(=O)CC(C)=O)c(OC)c2)ccc1NC(=O)CC(C)=O`, the growth was 97%.

As to `Oc1cccc(CNC2CCCCC2)c1`, the growth was 106%.

With `COc1ccc(C(=O)C(=O)c2ccccc2)cc1`, the growth is 99.9%.

With `CSc1cnc2ccccc2n1`, the growth was 97%.

On to `Nc1ccc2c(c1)Cc1cc(N)c(N)cc1-2`, for which the growth was 102%.

For `CCCCN(C(=O)CC)c1ccccc1`, the growth was 101%.

In the case of `Nc1c(Br)cc(O)c2c1C(=O)c1ccccc1C2=O`, the growth is 83.8%.

With `CC(=O)N(C(C)=O)c1ccc(C)cc1`, the growth was 92.7%.

Consider `Cc1cc(CC(=O)NCCO)n(CCO)c(=O)c1`, for which the growth is 101%.

As to `CCOC(=O)c1ccc(NC(C)=O)o1`, the growth was 103%.

Another assay relates to A498 renal. The assay is described as above. The conditions noted are these: 10 µM unless noted.
With `Nc1nc(Cl)cc(Cl)n1`, the growth is 118%.

As to `CCCCCCCCCCCCCCCCOc1ccccc1NC(=O)CC(C)=O`, the growth is 93.5%.

Turning to `Cc1cc(Cc2ccccc2)c(O)c(Cc2ccccc2)c1`, the growth was 98.6%.

For `Nc1cc(N)ncn1`, the growth was 93.8%.

As to `CC(C)(C)NCCC(O)c1cc(C(F)(F)F)nc2c(C(F)(F)F)cccc12` (centres undefined), the growth was 33.3%.

With `C=C(OC(C)=O)c1ccccc1`, the growth was 95.3%.

`O=Cc1c(O)c2ccccc2[nH]c1=O`: the growth was 119%.

With `CN=S(=O)(OCCCCCOS(=O)(=NC)c1ccc(C)cc1)c1ccc(C)cc1` (centres undefined), the growth was 87.6%.

In the case of `CCOC(=O)c1c(C)[nH]c(C)c1C=O`, the growth was 92%.

Take `O=C(NCc1ccccc1)/C(=C/c1ccccc1)NC(=O)c1ccccc1`: the growth was 90.9%.

With `O=c1cc(Cl)nc2ccccn12`, the growth is 103%.

In the case of `Oc1cc(O)c2c(c1)O[C@H](c1ccc(O)c(O)c1)[C@@H](O)C2`, the growth is 120%.

Regarding `CCOP(=O)(NC(c1ccccc1)c1ccccc1)OCC`, the growth is 102%.

Turning to `Cc1ccc2nc(N)nnc2c1`, the growth was 95.2%.

Take `Cc1ccc(S(N)(=O)=O)cc1Cl`: the growth was 106%.

Turning to `Nc1cc2ccccc2c(O)c1O`, the growth is 97.2%.

In the case of `CC(C)N1CC(=O)N2CSCC2C1=O` (centres undefined), the growth was 123%.

Take `CCOC(=N)CC(=O)Nc1cccc(C)c1Cl`: the growth was 120%.

For the compound `Cc1cc2c(C(C)C)c(O)c(O)c(C=Nc3ccccc3[N+](=O)[O-])c2c(O)c1-c1c(C)cc2c(C(C)C)c(O)c(O)c(C=Nc3ccccc3[N+](=O)[O-])c2c1O`, the growth was 101%.

With `Cc1cc(C(=O)NN)c(C#N)c(=O)[nH]1`, the growth is 95.7%.

Turning to `COC1OC(CO)C(OC)C(O)C1O` (centres undefined), the growth is 92.7%.

For the compound `CCOC(=O)/C(O)=C(\C=N\C(=S)Nc1ccc(Cl)c(Cl)c1)C(=O)OCC`, the growth was 101%.

As to `O=C(c1ccccc1)c1ccc(-c2ccc(O)cc2)cc1`, the growth is 65.1%.

On to `CC(=O)C1C(=O)C(=O)N(c2cccc([N+](=O)[O-])c2)C1=O` (centres undefined), for which the growth was 79.2%.

With `CCOC(OCC)C(=O)c1ccccc1`, the growth is 94%.

Regarding `Cc1ccc(O)c(N)c1`, the growth was 127%.

Regarding `COC(=O)c1ccccc1C(=O)c1c(C)cc(C)cc1C`, the growth was 88.9%.

`COc1cc(-c2ccc(NC(=O)CC(C)=O)c(OC)c2)ccc1NC(=O)CC(C)=O`: the growth is 110%.

`Oc1cccc(CNC2CCCCC2)c1`: the growth is 136%.

For `COc1ccc(C(=O)C(=O)c2ccccc2)cc1`, the growth is 97.5%.

Take `CSc1cnc2ccccc2n1`: the growth was 105%.

Turning to `Nc1ccc2c(c1)Cc1cc(N)c(N)cc1-2`, the growth is 98.8%.

`CCCCN(C(=O)CC)c1ccccc1`: the growth is 83.3%.

On to `Nc1c(Br)cc(O)c2c1C(=O)c1ccccc1C2=O`, for which the growth is 76.4%.

`CC(=O)N(C(C)=O)c1ccc(C)cc1`: the growth is 119%.

Turning to `Cc1cc(CC(=O)NCCO)n(CCO)c(=O)c1`, the growth was 89.4%.

With `CCOC(=O)c1ccc(NC(C)=O)o1`, the growth was 63%.

The record behind these values is PubChem BioAssay (NCI).
